Test results: the supplement of paper PMC6089552
Hit rate of the full screen: of about 3,200 compounds, about 300 (9.4%) showed activity. The sample holds actives, similar compounds and a random draw of the others, so the mix is not that of the screen.

System: A673/TR/shEF
Test: cell viability (LOESS-normalised, relative to median of negative controls) (log2 ratio); higher = more viable cells (less compound effect), active = hit call of the paper (over 3 MAD below the median)
Settings: treatment time: 72 h
Method in brief: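 Doxycycline, present or absent from 24 h before compounds, was used to induce EWS-FLI1 shRNA knockdown in A673/TR/shEF Ewing sarcoma cells at 1,500 per well in 384-well plates. Cells then received library compounds at two or more concentrations, or DMSO controls, for three days. Viability was measured by CellTiter-Glo luminescence on an Envision reader, and per-plate LOESS correction, division by the negative-control median and log2 transformation followed.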

[1] = 0.25 µM, library screen: screen2, EWS-FLI1 expression: high (no doxycycline)
[2] = 0.25 µM, library screen: screen2, EWS-FLI1 expression: low (doxycycline-induced shRNA knockdown)
[3] = 2.5 µM, library screen: screen2, EWS-FLI1 expression: high (no doxycycline)
[4] = 2.5 µM, library screen: screen2, EWS-FLI1 expression: low (doxycycline-induced shRNA knockdown)
[5] = 0.25 µM, library screen: screen1, EWS-FLI1 expression: high (no doxycycline)
[6] = 0.25 µM, library screen: screen1, EWS-FLI1 expression: low (doxycycline-induced shRNA knockdown)
[7] = 2.5 µM, library screen: screen1, EWS-FLI1 expression: high (no doxycycline)
[8] = 2.5 µM, library screen: screen1, EWS-FLI1 expression: low (doxycycline-induced shRNA knockdown)

In the case of `CC(O)C(C)OC(=O)[C@@H]1C[C@@H]2c3cccc4c3c(cn4C(C)C)C[C@H]2N(C)C1` (some centres undefined), the “cell viability (log2)” value [1] is reported as 0.174 (inactive), the “cell viability (log2)” value [2] is reported as 0.171 (inactive) and the “cell viability (log2)” value [3] is reported as 0.12 (inactive). The “cell viability (log2)” value [4] was 0.112 (inactive).
In the case of `NCCc1cccc(O)c1`, the “cell viability (log2)” value [5] is reported as 0.0584 (inactive), the “cell viability (log2)” value [6] is reported as 0.0834 (inactive) and the “cell viability (log2)” value [7] is reported as 0.0622 (inactive). The “cell viability (log2)” value [8] was 0.0348 (inactive).
In the case of `CN1CC[C@@]2(C)c3cc(O)ccc3N(C)C12` (some centres undefined), the “cell viability (log2)” value [1] is reported as 0.117 (inactive), the “cell viability (log2)” value [2] is reported as 0.0622 (inactive) and the “cell viability (log2)” value [3] is reported as 0.072 (inactive). For the same molecule, the “cell viability (log2)” value [4] was 0.0674 (inactive).
`CNNC` was tested, and the “cell viability (log2)” value (0.025 µM, library screen: screen2, EWS-FLI1 expression: high (no doxycycline)) was 0.186 (inactive), the “cell viability (log2)” value (0.025 µM, library screen: screen2, EWS-FLI1 expression: low (doxycycline-induced shRNA knockdown)) was 0.0401 (inactive) and the “cell viability (log2)” value [5] was 0.136 (inactive). The “cell viability (log2)” value [6] was 0.152 (inactive), the “cell viability (log2)” value [1] was 0.206 (inactive) and the “cell viability (log2)” value [2] was 0.035 (inactive). For the same molecule, the “cell viability (log2)” value [7] was 0.115 (inactive), the “cell viability (log2)” value [8] was 0.131 (inactive) and the “cell viability (log2)” value [3] was 0.112 (inactive). The “cell viability (log2)” value [4] was 0.0817 (inactive), the “cell viability (log2)” value (25 µM, library screen: screen2, EWS-FLI1 expression: high (no doxycycline)) was 0.239 (inactive) and the “cell viability (log2)” value (25 µM, library screen: screen2, EWS-FLI1 expression: low (doxycycline-induced shRNA knockdown)) was 0.143 (inactive).
With `Nc1ncnc2c1ncn2[C@@H]1O[C@H](COP(=O)(O)CP(=O)(O)OP(=O)([O-])[O-])[C@H](O)C1O.[Li+].[Li+]` (some centres undefined) the “cell viability (log2)” value [1] was 0.132 (inactive), the “cell viability (log2)” value [2] was 0.0925 (inactive) and the “cell viability (log2)” value [3] was 0.106 (inactive). The “cell viability (log2)” value [4] was 0.143 (inactive).
For `N[C@@H](Cn1ccc(=O)[nH]c1=O)C(=O)O`, the “cell viability (log2)” value [1] was 0.256 (inactive), the “cell viability (log2)” value [2] was -0.00427 (inactive) and the “cell viability (log2)” value [3] was 0.176 (inactive). For the same molecule, the “cell viability (log2)” value [4] was 0.041 (inactive).
In the case of `CNC(=O)O/N=C/C(C)(C)SC`, the “cell viability (log2)” value [5] is reported as 0.0387 (inactive), the “cell viability (log2)” value [6] is reported as 0.0491 (inactive) and the “cell viability (log2)” value [7] is reported as 0.106 (inactive). For the same molecule, the “cell viability (log2)” value [8] was 0.0724 (inactive).
`C[C@@H]1OC(=O)[C@H]2C[C@H]3CCCC[C@@H]3[C@@H](/C=C/[C@@H]3CCC[C@@H](C)N3C)[C@@H]12` was tested, and the “cell viability (log2)” value [1] was 0.0803 (inactive), the “cell viability (log2)” value [2] was 0.0731 (inactive) and the “cell viability (log2)” value [3] was 0.143 (inactive). The “cell viability (log2)” value [4] was 0.0419 (inactive).
With `c1cncc(C2CCCCN2)c1` (centres undefined) the “cell viability (log2)” value [5] was 0.0408 (inactive), the “cell viability (log2)” value [6] was -0.0074 (inactive) and the “cell viability (log2)” value [7] was 0.145 (inactive). The “cell viability (log2)” value [8] was 0.0957 (inactive).
For `CC(C)=CCC[C@]1(C)C=Cc2c(O)c3c(c(CC=C(C)C)c2O1)O[C@]12C(=C[C@@H]4C[C@H]1C(C)(C)O[C@@]2(C/C=C(/C)C(=O)O)C4=O)C3=O`, the “cell viability (log2)” value [5] was -0.0514 (inactive), the “cell viability (log2)” value [6] was 0.129 (inactive) and the “cell viability (log2)” value [7] was -1.16 (active). The “cell viability (log2)” value [8] was -0.0142 (inactive).
For `CC(C)=CCCC1(C)C=Cc2c(O)c3c(c(CC=C(C)C)c2O1)OC12C(CC4CC1C(C)(C)OC2(C/C=C(/C)C(=O)O)C4O)C3=O` (centres undefined), the “cell viability (log2)” value [5] was 0.0661 (inactive), the “cell viability (log2)” value [6] was 0.00238 (inactive) and the “cell viability (log2)” value [7] was 0.127 (inactive). The “cell viability (log2)” value [8] was 0.0888 (inactive).
For `CC(C)=CCCC1(C)C=Cc2c(O)c3c(c(CC=C(C)C)c2O1)OC12C(=CC4CC1C(C)(C)OC2(CC=C(C)C(=O)O)C4O)C3=O` (centres undefined), the “cell viability (log2)” value [5] was 0.1 (inactive), the “cell viability (log2)” value [6] was 0.0956 (inactive) and the “cell viability (log2)” value [7] was -0.137 (active). The “cell viability (log2)” value [8] was 0.307.
`CC(=O)Oc1c2c(c(CC=C(C)C)c3c1C(=O)C1=C[C@@H]4CC5C(C)(C)OC(C/C=C(\C)C(=O)O)(C4=O)[C@@]15O3)OC(C)(CCC=C(C)C)C=C2` (some centres undefined) was tested, and the “cell viability (log2)” value [5] was 0.0664 (inactive), the “cell viability (log2)” value [6] was 0.0597 (inactive) and the “cell viability (log2)” value [7] was -0.0173 (inactive). For the same molecule, the “cell viability (log2)” value [8] was 0.269 (inactive).
`COC(=O)/C(C)=C\CC12OC(C)(C)C3CC(C=C4C(=O)c5c(OC)c6c(c(CC=C(C)C)c5OC431)OC(C)(CCC=C(C)C)C=C6)C2=O` (centres undefined) was tested, and the “cell viability (log2)” value [5] was 0.0497 (inactive), the “cell viability (log2)” value [6] was 0.135 (inactive) and the “cell viability (log2)” value [7] was -4.2 (active). For the same molecule, the “cell viability (log2)” value [8] was -3.74 (active).
`COc1cccc(CN2CCN(Cc3ccccc3OC)CC2)c1` was tested, and the “cell viability (log2)” value [5] was 0.108 (inactive), the “cell viability (log2)” value [6] was 0.0202 (inactive) and the “cell viability (log2)” value [7] was 0.149 (inactive). The “cell viability (log2)” value [8] was -0.0141 (inactive).
With `COc1cc2c(cc1-c1cc3cc4ccoc4cc3oc1=O)OCO2` the “cell viability (log2)” value [5] was 0.0215 (inactive), the “cell viability (log2)” value [6] was -0.011 (inactive) and the “cell viability (log2)” value [7] was 0.0285 (inactive). The “cell viability (log2)” value [8] was 0.107 (inactive).
In the case of `CN1[C@H]2CC(OC(=O)C(CO)c3ccccc3)C[C@H]1[C@H]1O[C@H]12` (some centres undefined), the “cell viability (log2)” value (0.103 µM, library screen: screen3, EWS-FLI1 expression: high (no doxycycline)) is reported as 0.0178 (inactive), the “cell viability (log2)” value (0.103 µM, library screen: screen3, EWS-FLI1 expression: low (doxycycline-induced shRNA knockdown)) is reported as 0.0286 (inactive) and the “cell viability (log2)” value [5] is reported as 0.0614 (inactive). For the same molecule, the “cell viability (log2)” value [6] was 0.0379 (inactive), the “cell viability (log2)” value [1] was 0.0402 (inactive) and the “cell viability (log2)” value [2] was 0.0538 (inactive). The “cell viability (log2)” value (0.308 µM, library screen: screen3, EWS-FLI1 expression: high (no doxycycline)) was 0.0468 (inactive), the “cell viability (log2)” value (0.308 µM, library screen: screen3, EWS-FLI1 expression: low (doxycycline-induced shRNA knockdown)) was 0.0486 (inactive) and the “cell viability (log2)” value (0.926 µM, library screen: screen3, EWS-FLI1 expression: high (no doxycycline)) was 0.057 (inactive). The “cell viability (log2)” value (0.926 µM, library screen: screen3, EWS-FLI1 expression: low (doxycycline-induced shRNA knockdown)) was 0.0457 (inactive), the “cell viability (log2)” value [7] was 0.101 (inactive) and the “cell viability (log2)” value [8] was 0.113 (inactive). The “cell viability (log2)” value [3] was 0.0967 (inactive), the “cell viability (log2)” value [4] was 0.105 (inactive) and the “cell viability (log2)” value (2.8 µM, library screen: screen3, EWS-FLI1 expression: high (no doxycycline)) was 0.00477 (inactive). The “cell viability (log2)” value (2.8 µM, library screen: screen3, EWS-FLI1 expression: low (doxycycline-induced shRNA knockdown)) was 0.0597 (inactive), the “cell viability (log2)” value (8.3 µM, library screen: screen3, EWS-FLI1 expression: high (no doxycycline)) was 0.0173 (inactive) and the “cell viability (log2)” value (8.3 µM, library screen: screen3, EWS-FLI1 expression: low (doxycycline-induced shRNA knockdown)) was 0.0298 (inactive). For the same molecule, the “cell viability (log2)” value (25 µM, library screen: screen3, EWS-FLI1 expression: high (no doxycycline)) was -0.0119 (inactive) and the “cell viability (log2)” value (25 µM, library screen: screen3, EWS-FLI1 expression: low (doxycycline-induced shRNA knockdown)) was 0.114 (inactive).
For `CCNc1nc(Cl)nc(NCC)n1`, the “cell viability (log2)” value [5] was 0.0934 (inactive), the “cell viability (log2)” value [6] was -0.0122 (inactive) and the “cell viability (log2)” value [7] was 0.0949 (inactive). For the same molecule, the “cell viability (log2)” value [8] was 0.0079 (inactive).
For `c1ccc2c(c1)sc1ccccc12`, the “cell viability (log2)” value [5] was 0.0739 (inactive), the “cell viability (log2)” value [6] was 0.0613 (inactive) and the “cell viability (log2)” value [7] was 0.158 (inactive). The “cell viability (log2)” value [8] was 0.198 (inactive).
For `CCOP(=S)(OCC)SCSP(=S)(OCC)OCC`, the “cell viability (log2)” value [5] was 0.0176 (inactive), the “cell viability (log2)” value [6] was 0.0157 (inactive) and the “cell viability (log2)” value [7] was 0.0447 (inactive). For the same molecule, the “cell viability (log2)” value [8] was 0.0694 (inactive).
